Screening results (PubChem BioAssay)
D2 antagonist: antagonists of human D2 dopamine receptor; 340,000 tested, 2% active; inhibition, % at 10 µM; HEK293 TREx D2 cells, calcium flux, dopamine EC80; AID 485344; in the data active means inhibition above about 30%; inactive means below that, where a call was filed; further: 0% is about no effect
Target sequence (P14416 whole entry, looked up): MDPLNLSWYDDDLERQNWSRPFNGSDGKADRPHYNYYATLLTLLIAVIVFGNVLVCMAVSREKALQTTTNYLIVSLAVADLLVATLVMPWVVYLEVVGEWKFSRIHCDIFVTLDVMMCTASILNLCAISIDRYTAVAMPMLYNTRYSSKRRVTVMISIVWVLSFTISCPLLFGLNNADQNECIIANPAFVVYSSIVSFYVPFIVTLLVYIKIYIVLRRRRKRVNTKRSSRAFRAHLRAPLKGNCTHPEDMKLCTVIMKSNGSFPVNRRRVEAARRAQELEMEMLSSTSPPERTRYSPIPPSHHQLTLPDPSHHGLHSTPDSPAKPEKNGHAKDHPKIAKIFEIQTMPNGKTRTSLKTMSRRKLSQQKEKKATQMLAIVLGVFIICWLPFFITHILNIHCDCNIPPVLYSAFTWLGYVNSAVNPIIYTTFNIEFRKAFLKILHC
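Dopamine at EC80 is the agonist stimulus; test compounds precede it by 180 s. Calcium flux read kinetically in a force-coupled, inducible HEK293 T-REx D2 cell line.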
D2 ag-1: activates the human D2 dopamine receptor; P14416; HEK293 T-REx D2 cells, calcium flux agonist mode; activation, % at 2 µM; 340,000 tested, 0.53% active;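 active means activation over 3 SD above normal in the single-dose calcium agonist read, cut at about 30% in these data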; further: 0% is about no effect
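Tetracycline-induced HEK293 T-REx cells with force-coupled D2 receptor, plated overnight at 30 C, loaded with no-wash calcium dye. After a 10 s baseline, compound was pin-added and calcium flux read kinetically for 180 s; calcium rises flagged agonists.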
D2 PAM-1: D2 dopamine receptor (human) potentiation. P14416. HEK293 T-REx D2, calcium flux, EC20 dopamine potentiation. potentiation, % at 10 µM. 340,000 tested, 0.34% active;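 active means potentiation over 3 SD above the plate norm, cut at about 30% in these data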; further: 0% is about no effect
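Tetracycline-induced HEK293 T-REx cells force-coupled to calcium signalling expressed D2; compounds were pin-added after a 10 s baseline, read kinetically 180 s, then an EC20 dopamine challenge followed with a further 180 s calcium read.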
D2 PAM-2: positive allosteric modulators of human D2 dopamine receptor; P14416; DiscoveRx D2 beta-arrestin cells, luminescence, 90 min; 100% = 57 uM dopamine signal; potentiation, % (concentration not given with the values); 360,000 tested, 0.23% active; AID 624464; in the data active means potentiation above about 50%
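PathHunter beta-arrestin assay in DiscoveRx D2 cells. Compounds were added with an EC20 of dopamine (50 nM final) for 90 min at 37 deg C. Luminescence was read 1 h after detection reagent, with 57 uM dopamine as the EC100 control.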
D2 ag-2: activates the human D2 dopamine receptor | 360,000 tested, 0.084% active | P14416 | DiscoveRx PathHunter D2 beta-arrestin, luminescence, 90 min; 100% = 57 uM dopamine signal | activation, % (concentration not given with the values); in the data active means activation above about 40%
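DiscoveRx PathHunter D2 beta-arrestin cells (2,100/well) attached overnight, then compound-stimulated 90 min at 37 C in HBSS/10 mM HEPES/0.1% Tween-20 buffer; beta-galactosidase complementation read by luminescence after 1 h at ambient temperature. Dopamine 57 uM final (EC100) as control.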
* = called active by the depositor; u = inconclusive; x = not tested or not shown. Hits are enriched below; roughly 2.4% of the tested compounds scored in any of these assays.

SMILES	D2 antagonist	D2 ag-1	D2 PAM-1	D2 PAM-2	D2 ag-2
CCCC1N=C2c3ccccc3N=C(SCC(=O)NCCc3ccc(Cl)cc3)N2C1=O (stereo not drawn)	x	-2	-2	x	x
COc1cccc2c1[C@@H]1CN(CCCCn3c(=O)[nH]c4c(sc5ncc(-c6ccccc6)nc54)c3=O)C[C@@H]1CO2	56*	2	-19	-35	-5
O=[N+]([O-])c1cc(-c2ccc(/C=N/c3nc4ccccn4c3-c3ccco3)o2)ccc1Cl	10	0	4	70*	8
Cn1nccc1NC(=O)Nc1ccccc1	7	0	13	-7	4
O=C(OCCC12CC3CC(CC(C3)C1)C2)c1ccc(NCc2cc(O)ccc2O)cc1	x	x	x	64*	u
Nc1nonc1-n1nnc(C(=O)N/N=C/c2cccc(Cl)c2)c1-c1ccc2c(c1)OCO2	-36	1	1	-8	-8
Cc1ccc(NC(=O)Cn2ccn(Cc3ccc(Cl)cc3)c(=O)c2=O)cc1C	x	0	-14	x	x
Cc1ccc(-n2ncc3c(N4CCCC4)ncnc32)c(C)c1	11	1	-4	-13	-3
O=C(COc1cccc2cccnc12)Nc1ccccc1N1CCOCC1	30*	0	x	8	2
OCC1(CCc2ccccc2)CCCN(CCCc2ccccc2)C1 (stereo not drawn)	76*	0	-23	-23	5
O=S(=O)(c1ccccc1)N1CCN(CCOc2ccc(F)cc2)CC1	x	x	x	-14	-1
COC(=O)c1ccc(NC(=O)CSCc2ccccc2C)cc1	35*	-1	-10	-1	1
Cc1c(CN(C)C(=O)c2cc(-c3ccccc3)nc3ccc(Br)cc23)cnn1C	x	0	16	x	x
Cc1ccc(-c2cc(C(=O)Nc3cc(C(=O)O)ccc3C)c3ccccc3n2)cc1	-30	0	32*	5	-2
O=C(COc1ccccc1Cl)Nc1cc(-c2ccccc2F)nn1-c1ccccc1	x	1	-2	x	x
COc1ccc(OC)c(C(=O)CSc2ncc3c(n2)-c2ccccc2N(Cc2ccccc2C)S3(=O)=O)c1	x	0	-5	x	x
CCOC(=O)c1c(C)[nH]c(C)c1S(=O)(=O)Nc1ccc(CN2CCCCC2)cc1	-8	0	-6	-28	-2
CC(=O)c1ccc2c(c1)C1C=CCC1C(c1ccc(S(=O)(=O)N3CCOCC3)cc1)N2 (stereo not drawn)	3	1	14	61*	10
CC(C)(C)c1ccc(C(=O)NCC(c2ccco2)S(=O)(=O)c2ccccc2)cc1 (stereo not drawn)	x	-1	-5	x	x
Cn1c(CCN2CCCCC2)nc2cc(NS(=O)(=O)c3ccc(Cl)cc3)ccc21	14	0	3	-36	-1
O=C(NCc1ccccc1C(F)(F)F)C1CC(c2cccc(F)c2)=NO1 (stereo not drawn)	42*	1	12	-10	-3
Cc1ccc(NS(=O)(=O)c2c(C)nc3sccn3c2=O)c(Cl)c1	x	1	19	x	x
Cc1ccc(/C=N/Nc2nncc(-c3ccccc3)n2)o1	51*	0	-10	-3	-4
O=C1c2ccccc2CCCC12N=NCC2c1cccc2ccccc12 (stereo not drawn)	x	x	x	119*	u
COCCCNC(=O)C1CCN(c2cc(C)nc3c(-c4ccc(Cl)cc4)c(C)nn23)CC1	x	1	3	x	x
SMILES	D2 antagonist	D2 ag-1	D2 PAM-1	D2 PAM-2	D2 ag-2
CC(=O)Nc1sc(NC(=O)c2ccccc2)nc1-c1cccs1	-14	0	-7	-1	4
O=C(Cc1cn2ccsc2n1)OCc1ccccc1	32*	0	-3	-5	3
CCc1ccc(C(C)NC(=S)NC2CCCCC2)cc1 (stereo not drawn)	48*	1	11	-13	-5
COc1ccc(-c2oc3cccnc3c2/C=C/c2ccc(OC)c(OC)c2)cc1	30*	1	-3	9	-1
CCOC(=O)C1(CCOC)CCN(Cc2nc(-c3cccs3)oc2C)CC1	31*	1	-22	-14	-3
Cc1ccccc1CN1CCC(n2nccc2NC(=O)c2ccc3c(c2)OCO3)CC1	-6	0	-1	-47	-9
COCC(=O)N(Cc1nc2sc(C)c(C)c2c(=O)[nH]1)C1CCCCC1	31*	-2	12	-5	-4
O=C(CN1C(=O)NC(Cc2c[nH]c3ccccc23)C1=O)Nc1cccc(S(=O)(=O)N2CCCCCC2)c1 (stereo not drawn)	3	-2	10	52*	4
COc1ccccc1NC(=O)Nc1nc(C(N)C2CCCCC2)cs1 (stereo not drawn)	x	x	x	-20	2
O=C1CC(=O)Nc2cc(S(=O)(=O)Nc3ccc(Cl)c(C(F)(F)F)c3)ccc2N1	10	0	3	6	5
Cc1ccc(C)c(OCCCNC2CCCC2)c1C	-3	-2	7	-3	-6
Cc1ccc(Oc2c(C(F)(F)F)oc3cc(OCC(=O)NC4CCCCC4)ccc3c2=O)cc1	x	-1	7	x	x
CN(C)c1nc(Oc2ccc(=O)[nH]n2)nc(N2CCCCC2)n1	31*	0	-19	-6	-1
CNC(=S)N/N=C/c1ccccc1OCC(=O)O	31*	2	14	-5	-3
O=C(Cn1ccc(C(F)(F)F)n1)N=Nc1c(O)[nH]c2ccc(Br)cc12	-10	1	42*	-6	-14
CCc1ccc(C(=O)N/N=C/c2ccc(Cl)cc2Cl)nc1	73*	1	-18	x	x
O=C(CN1C(=O)CCSc2ccc(S(=O)(=O)N3CCCC3)cc21)Nc1cccc(Cl)c1	x	0	13	x	x
COc1ccccc1NC(=S)N(CCCN(C)C)Cc1cc2cc3c(cc2[nH]c1=O)OCO3	-7	x	15	-3	-4
COc1cc(CN(C(=O)c2cccc(C)c2)c2ccccn2)cc(OC)c1OC	x	1	14	x	x
Cc1ccc(OCCNC(=O)CCNS(=O)(=O)c2ccc(C)cc2)cc1	30*	0	6	-19	-6
CCCCNc1c(-c2ccc(OC)c(SC3CCCCC3)c2)nc2ccc(C)cn12	x	x	x	-9	48*
CCN1CCN(c2nc(Nc3ccccc3F)nc(N)c2[N+](=O)[O-])CC1	78*	0	-21	-31	-1
CCN(CC)S(=O)(=O)c1ccc(C)c(NC(=O)CSc2ncc(C(F)(F)F)cc2Cl)c1	-3	0	-3	-13	-6
CCc1c(O)nc(SCC(=O)N(CC)CC)[nH]c1=O	34*	-1	0	3	-2
Cc1c(Cl)cccc1NC(=O)Nc1nnc(N2CCCCCC2)s1	x	0	2	x	x
